Experiment [1] is described as follows: liver-stage malaria parasite growth inhibition, primary screen, cell-based, HepG2, luciferase luminescence, HepG2 viability (AID 624349; in the data active = parasite load remaining mostly below about 12%, no sharp cut-off; inactive = mostly above about 10%;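 note: 100% = mean of DMSO negative control wells on the same plate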). The settings on record: P. berghei liver stage in HepG2, luciferase luminescence, concentration not given here; parasite load remaining: stronger effect = lower value; viability: measured here: HepG2 viability without parasites.
The subject of experiment [2] is Hepatitis C virus NS3 helicase. The experiment can be described thus: HCV NS3 helicase inhibitors, primary screen, biochemical, fluorescence polarization, LOPAC1280 library (AID 687035; in the data active = inhibition above about 37%). The conditions noted are these: Purified HCV NS3 helicase, Cy5-dT15 ssDNA binding fluorescence polarization; stronger effect = higher value; concentration not given here. For orientation: In fluorescence polarisation assays a small probe gives low polarisation when free and higher when bound to something large.

Experiment [3] can be described thus: Cy5 fluorescence quenching or enhancement artefacts, artefact control for HCV NS3 helicase inhibitor project, biochemical, LOPAC1280 (AID 687037). The conditions noted are these: Cy5-DNA-NS3h complex fluorescence interference counterscreen. For orientation: The purpose of a counterscreen is to sort out artefacts and off-target activity.
Experiment [4] can be described thus: stimulators of nuclear beta-catenin in C2C12, primary screen, imaging, WNT3A-conditioned medium, mouse C2C12, NPC library (AID 1117326; in the data active = nuclear beta-catenin stimulation mostly above about 4.2%, no sharp cut-off; inactive = mostly below about 10%). The conditions noted are these: stronger effect = higher value.
Experiment [5] can be described thus: stimulators of insulin release from INS-1E, primary screen, cell-based, 5 mM glucose, NPC library (AID 1117329;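 active = compound raises insulin release from rat beta cells at 5 mM glucose, no numeric limit stated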). The settings on record: rat INS-1E insulin secretion, at 10 µM, stronger effect = higher value.
Experiment [6] in a line: growth inhibition of GSK3B-pretreated HCT116 cells – cell-based, CellTiter-Glo, 0.2 to 20 µM (AID 1117336;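 active = compounds lowering colon cancer cell viability after pretreatment blocking the GSK3B kinase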). The settings on record: HCT116 viability after GSK3B inhibitor, at 20 µM, stronger effect = higher value.
Experiment [7] can be described thus: inhibition of endothelial tube formation, primary screen, imaging, VEGF stimulated, CD31 staining, tube area, NPC library (AID 1117340;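 active = compound that reduces growth-factor-driven endothelial tube area in a mixed cell culture, no cutoff stated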). The settings on record: VEGF-stimulated ADSC/ECFC co-culture, at 10 µM, stronger effect = higher value.
Experiment [8] can be described thus: glucagon-like peptide 1 release enhancers, primary assay, NCI-H716 cell line, NPC library (AID 1117341;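 active = compound raises GLP1 secretion from the human gut endocrine cells, with no numeric limit stated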). The settings on record: NCI-H716 cells, at 10 µM, stronger effect = higher value.
Experiment [9] in a line: HCT116 colon cancer cell growth inhibition, primary screen, CellTiter-Glo luminescence, NPC library (AID 1117342;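 active = compounds that lower survival of HCT116 colon cancer cells in the luminescence readout, no numeric limit stated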). The settings on record: at 20 µM (top of the series). (In general: Cellular ATP, detected with luciferase, serves as a proxy for viable cell number.)
Experiment [10] is described as follows: CellTiter-Glo luminescent readout of SW480 viability loss, NPC library primary (AID 1117343;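 active = compounds that lower viability of the colon cancer cells in the luminescence readout, with no numeric limit stated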). The conditions noted are these: CellTiter-Glo luminescence; at 20 µM (top of the series).
Experiment [11] in a line: decreased DLD-1 cellular survival, CellTiter-Glo luminescent readout, NPC compound collection, primary HTS (AID 1117346;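 active = compounds that lower survival of DLD-1 colon cancer cells in the luminescence readout, no cutoff given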). The settings on record: DLD-1 viability, CellTiter-Glo luminescence; at 20 µM (top of the series).
Experiment [12] concerns the target 6-phosphogluconate dehydrogenase, decarboxylating (Homo sapiens) (UniProt P52209). The experiment can be described thus: 6PGD enzyme inhibitors, primary screen, biochemical, human, recombinant enzyme, NADPH absorbance (AID 1159550;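 active = at least 20% inhibition of 6-phosphogluconate dehydrogenase activity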). The conditions noted are these: recombinant 6PGD, NADPH absorbance 341 nm; at 10 µM; stronger effect = higher value.
A short description of experiment [13]: Cy5 fluorescence interference with SSB-bound oligo, artefact control for HCV NS3 helicase inhibitor project, biochemical, NIH Clinical Collection, E. coli SSB (AID 743268).
In experiment [14] the test system is Hepatitis C virus NS3 helicase. The experiment can be described thus: HCV NS3 helicase inhibitors, primary screen, biochemical, fluorescence polarization, NIH Clinical Collection (AID 743270). The conditions noted are these: NS3 helicase binding to Cy5-dT15 DNA, stronger effect = higher value, concentration not given here.
In experiment [15] the target is Single-stranded DNA-binding protein (Escherichia coli (strain K12)) (UniProt P0AGE0). The experiment can be described thus: E. coli SSB displacement from DNA, counter-screen for HCV NS3 helicase inhibitor project, biochemical, fluorescence polarization, NIH Clinical Collection (AID 743271; in the data active = inhibition above about 28%). The conditions noted are these: stronger effect = higher value, concentration not given here.

Experiment [16] is described as follows: fluorescence interference in NS3h assay format, artefact control for HCV NS3 helicase inhibitor project, biochemical, NIH Clinical Collection (AID 743272).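 Note: HCV NS3 helicase with a Cy5 labelled single stranded DNA probe.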 The conditions noted are these: fluorescence interference counterscreen, stronger effect = lower value.
Experiment [17] concerns Neuropilin-2 / VEGF-C interaction (human). The experiment can be described thus: inhibitors of NRP2–VEGF-C binding, biochemical, microplate binding format, z-score (AID 743281). The conditions noted are these: microplate NRP2/VEGF-C binding assay; stronger effect = lower value.

SMILES strings stand for the structures. Where “and” joins values, the source holds several entries; their conditions need not be identical. Identical values can stand only once. Calls of active or inactive are those of the source. Unless noted, the rule behind the calls is not given here.

Sequence of 6-phosphogluconate dehydrogenase, decarboxylating (Homo sapiens) (P52209 whole entry, looked up): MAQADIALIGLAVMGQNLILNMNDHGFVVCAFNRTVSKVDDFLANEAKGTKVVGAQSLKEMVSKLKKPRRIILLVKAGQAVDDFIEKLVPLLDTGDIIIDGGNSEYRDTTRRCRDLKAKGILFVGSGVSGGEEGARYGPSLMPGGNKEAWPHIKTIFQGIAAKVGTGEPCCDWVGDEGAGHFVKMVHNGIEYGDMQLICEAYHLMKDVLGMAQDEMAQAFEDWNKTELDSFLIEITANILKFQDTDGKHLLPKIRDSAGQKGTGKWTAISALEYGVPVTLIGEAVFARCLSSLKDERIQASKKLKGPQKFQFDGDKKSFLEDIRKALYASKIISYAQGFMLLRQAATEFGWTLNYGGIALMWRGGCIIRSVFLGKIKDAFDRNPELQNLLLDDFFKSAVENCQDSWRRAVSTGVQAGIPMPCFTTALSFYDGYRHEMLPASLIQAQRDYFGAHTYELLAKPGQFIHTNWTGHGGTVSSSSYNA

The viability is a read-out of living cells in per cent, often relative to untreated cells. Broadly, the inhibition is the drop in the measured response relative to a control, in per cent. `Cc1oncc1C(=O)Nc1ccc(C(F)(F)F)cc1`: the parasite load remaining in [1] was 174% (inactive) and 159% (inactive) and 30% (inactive). In experiment [1], the viability is 94.2% and 84.7% and 88.5%. The values for the inhibition in experiment [2] and in experiment [12] were -2% (inactive) and -7% (inactive), respectively. Moreover, the fluorescence ratio (interference) in experiment [3] is 1 (inactive). Moreover, the nuclear beta-catenin stimulation is 15.4% (inactive) in experiment [4] (at 10 µM) and 3.9% in experiment [4] (stimulation, at 2 µM). Besides, the insulin secretion stimulation in experiment [5] was -1.5% (inactive). The viability decrease in experiment [6] was 40% (inactive). In addition, in [7], the tube area decrease was 32% (inactive). In addition, in experiment [8], the GLP1 secretion stimulation was 9% (inactive). The inhibition of viability in [9] was 38.7% (inactive). Moreover, the viability decrease (inhibition) in experiment [10] was 39.1% (inactive); in experiment [11] it was 22% (inactive).
`CCCCC1C(=O)N(c2ccccc2)N(c2ccccc2)C1=O`: the parasite load remaining in [1] is 85.8% (inactive) and 69.9% (inactive) and 33.4% (inactive). Besides, in [1], the viability is 73% and 101% and 70.5%. In addition, the values for the inhibition in experiment [2] and in experiment [12] were -4% (inactive) and 1.47% (inactive), respectively. Also, the fluorescence ratio (interference) in experiment [3] was 1 (inactive). In addition, the nuclear beta-catenin stimulation is -2% (inactive) in experiment [4] (at 10 µM) and -0.9% in experiment [4] (stimulation, at 2 µM). The insulin secretion stimulation in experiment [5] was -1.7% (inactive). In addition, the viability decrease in experiment [6] is -11.7% (inactive). The tube area decrease in experiment [7] was 0.7% (inactive). Also, the GLP1 secretion stimulation in experiment [8] was -3.3% (inactive). For the same compound, the inhibition of viability in experiment [9] is 9.25% (inactive). The viability decrease (inhibition) is 13.6% (inactive) in experiment [10] and -12.9% (inactive) in experiment [11].
Take `Cc1cc(C(C)(C)C)c(O)c(C)c1CC1=NCCN1`: the inhibition is -6% (inactive) in [2] and 6.36% (inactive) in [12]. Moreover, in [3], the fluorescence ratio (interference) was 0.9 (inactive). For the same compound, the nuclear beta-catenin stimulation in experiment [4] (at 10 µM) is 1.6% (inactive); in [4] (stimulation, at 2 µM), 2.7%. For the same compound, in experiment [5], the insulin secretion stimulation is 2.1% (inactive). For the same compound, the viability decrease in experiment [6] was 5.6% (inactive). In addition, the tube area decrease in [7] was -3.7% (inactive). For the same compound, in experiment [8], the GLP1 secretion stimulation is 4.3% (inactive). Besides, the inhibition of viability in experiment [9] was 20.6% (inactive). Further, the viability decrease (inhibition) in [10] is -4.2% (inactive); in experiment [11], -0.8% (inactive).
With `NC(N)=Nc1nc(CSCC/C(N)=N/S(N)(=O)=O)cs1`, the fluorescence ratio in experiment [13] was 0.96 (inactive); in experiment [16], 0.9 (inactive). The inhibition in experiment [14] was 3.56% (inactive); in experiment [15], 6.83% (inactive); in experiment [12], 5.97% (inactive). Also, the z-score in experiment [17] was -0.254 (inactive). Moreover, the nuclear beta-catenin stimulation in experiment [4] (at 10 µM) is 0.9% (inactive); in [4] (stimulation, at 2 µM), -1.4%. Further, in experiment [5], the insulin secretion stimulation is 2.8% (inactive). Moreover, in [6], the viability decrease is 6.7% (inactive). The tube area decrease in experiment [7] is 6.4% (inactive). In [8], the GLP1 secretion stimulation is 1.4% (inactive). Besides, in [9], the inhibition of viability is -8.7% (inactive). In addition, the results for the viability decrease (inhibition) in [10] and in experiment [11] were 0.7% (inactive) and -10.3% (inactive), respectively.
With `NC(Cc1ccc(Cl)cc1)C(=O)O` (centres undefined), the inhibition in [2] is -3% (inactive); in [12] it was 5.29% (inactive). Also, in experiment [3], the fluorescence ratio (interference) is 1 (inactive). Further, the nuclear beta-catenin stimulation is 1.4% (inactive) in experiment [4] (at 10 µM) and 2.1% in experiment [4] (stimulation, at 2 µM). In addition, the insulin secretion stimulation in [5] is -1.3% (inactive). Also, the viability decrease in [6] was -0.7% (inactive). Further, in [7], the tube area decrease is -8.9% (inactive). Besides, the GLP1 secretion stimulation in experiment [8] is 0.5% (inactive). Moreover, the inhibition of viability in [9] was -7.8% (inactive). The viability decrease (inhibition) in experiment [10] was 13.2% (inactive); in experiment [11] it was -6.55% (inactive).
Consider `NC(=O)c1ncn([C@@H]2O[C@H](CO)[C@@H](O)[C@H]2O)c1O`, for which the inhibition in experiment [2] is -3% (inactive); in experiment [12] it was 1.32% (inactive). For the same compound, the fluorescence ratio (interference) in experiment [3] was 1 (inactive). Also, the nuclear beta-catenin stimulation was 3% (inactive) in experiment [4] (at 10 µM) and 2.4% in experiment [4] (stimulation, at 2 µM). Further, in experiment [5], the insulin secretion stimulation is -2.6% (inactive). In addition, the viability decrease in experiment [6] is -1.75% (inactive). Besides, in experiment [7], the tube area decrease was 3.8% (inactive). Moreover, in [8], the GLP1 secretion stimulation is 2.6% (inactive). Further, the inhibition of viability in experiment [9] was -13.1% (inactive). The viability decrease (inhibition) in experiment [10] is 2.7% (inactive); in experiment [11], 4.7% (inactive).

Values taken from PubChem BioAssay.
